# Assay outcomes as filed in PubChem BioAssay.
# Rows were chosen to be rich in hits. Some 8.1% of all compounds tested hit in one or more screens of this group.
# KB-3-1 cytotox = kills parental KB-3-1 adenocarcinoma cells; KB-3-1 viability, CellTiter-Glo ATP luminescence, 72 h; Potency, µM (doses to about 46.1 µM), hits mostly cytotoxic; actives 1.4% (n = 400,000); further: on the % scale 0 is the no-effect control and ±100 the full control effect; nearly all actives have a fitted effect of over 60% in size
#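 Cytotoxicity measured as CellTiter-Glo luminescence after 72 h at 37 C. Compound titrations were pinned onto drug-naive KB-3-1 parental adenocarcinoma cells grown in DMEM with 10% FBS, and normalized data fitted to concentration-response curves.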
# ELG1 repair inh = blocks ELG1-dependent DNA repair in HEK293T cells; Potency, µM (titrated, usually from 46.1 µM), for inactives: at the top dose activity change, negative = inhibition, actives largely listed as inhibitors; actives 2.3% (n = 330,000); HEK293T ELG1-luciferase reporter, luminescence, 16 h; DNA damage induced by 5-fluorouridine; AID 504467; further: on the % scale 0 is the no-effect control and ±100 the full control effect; nearly all actives have a fitted effect of over 55% in size
#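 5-Fluorouridine DNA damage + compound/DMSO, 2,000 cells/well, 16 h, 37 °C/5% CO2. ONE-Glo, 30 min RT, luminescence. Readout = decrease in reporter signal.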
# MCF10A rerep = inducers of DNA re-replication in MCF 10A breast cells. AID 624296. Potency, µM (series often up to 46.1 µM), inactives show top-dose activity, positive = re-replication, most hits filed as activators. actives 2.9% (n = 350,000). MCF 10A DNA re-replication, Hoechst nuclear intensity, 48 h; further: % of control where 0% means no effect; nearly all actives have a fitted effect of over 50% in size
# SW480 rerep = inducers of DNA re-replication in SW480 colon cancer cells; SW480 DNA re-replication, Hoechst DNA content imaging, 48 h; Potency, µM (titrated, usually from 46.1 µM), without a hit: at the highest dose re-replication activation, usual class: activators; actives 1.8% (n = 340,000); further: % of control where 0% means no effect; nearly all actives have a fitted effect of over 55% in size
#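 Quantitative HTS format with DMSO vehicle controls; 48 hr drug incubation at 37 C, then 40 min Hoechst staining and scanning imager measurement at 405 nm excitation.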
# KB-V1 cytotox = KB-V1 MDR subline cytotoxicity. KB-V1 MDR cells viability, CellTiter-Glo, 72 h. Potency, µM (top dose mostly 46.1 µM), actives largely listed as cytotoxic. actives 3.4% (n = 400,000). AID 1347076; further: on the % scale 0 is the no-effect control and ±100 the full control effect; nearly all actives have a fitted effect of over 60% in size
#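 KB-V1, DMEM (no phenol red) + 10% FBS; cpd pin-transferred, titration series; 72 h, 37 degrees C; CellTiter-Glo, luminescence. Data normalized, curve-fit.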
# An asterisk follows results filed as active; i = inactive; ? = inconclusive; . = no result given; ! = repeats disagree. The call rests on the fitted dose curve; in most records, active means well fitted curve in the direction sought with a large enough effect; inconclusive means small, poorly fitted or top-dose-only effect, or another doubt; inactive means no such curve, though single readings can be large; an effect the other way counts as inactive or inconclusive. Potency means the concentration at half of the fitted maximal effect.
SMILES,KB-3-1 cytotox,ELG1 repair inh,MCF10A rerep,SW480 rerep,KB-V1 cytotox
CSc1cccc(NC(=O)C2CCN(S(=O)(=O)c3ccc(F)cc3)CC2)c1,i,.,?,0%,i
CCN(CC)S(=O)(=O)c1ccc(C)c(NC(=S)Nc2cccc(S(=O)(=O)N3CCCCCC3)c2)c1,?,-25%,14%,0%,?
CC(=O)c1cccc(NC(=O)c2ccc3c(=O)n4c(nc3c2)CCCCC4)c1,i,-20%,10%,-1%,?
CCN1C[C@@H]2[C@@H]3C(=O)N(C)C(=O)[C@@H]3[C@](C)(C1=O)N2C(=O)c1ccc(C(C)(C)C)cc1,i,.,-11%,-9%,i
CC(=O)Oc1ccccc1Cn1c(C)c(C(=O)N(C)Cc2ccc(F)cc2)sc1=O,?,.,.,.,18µM*
O=[N+]([O-])c1ccc(O)c(N=Cc2sc3ccccc3c2O)c1,16µM*,0%,-33%,?,4.1µM*
COc1ccc(OC)c(CNC(=O)c2cc3cc4ccc(OC)cc4nc3o2)c1,i,.,.,.,i
CCn1c(CSCc2ccc(C)cc2)nnc1SCC(=O)N1CCN(c2ccccc2)CC1,i,18µM*,-1%,?,i
O=C(Cc1csc(Nc2nc(=S)[nH]c3ccccc23)n1)N1CCN(c2cccc(Cl)c2)CC1,23µM*,?,?,13%,18µM*
COc1cc2c(cc1OC)C(COc1ccc3c(C)cc(=O)oc3c1)N(C(=O)c1ccc(Cl)cc1)CC2 (stereo unspecified),i,.,.,.,i
Cc1ccc(C(=O)C2=C(O)C(=O)N(Cc3cccnc3)C2c2ccc(N(C)C)cc2)o1 (stereo unspecified),i,-10%,22%,-8%,i
COc1ccc(N/C=C/C(=O)c2ccc(OC)c(OC)c2)cc1,i,?,21µM*,12%,?
BrC(=C\c1ccccc1)/C=N/n1cnnc1,i,?,16µM*,23%,?
Cc1ccsc1/C=C(\C(=O)c1ccc(OC(C)C)cc1)c1nc2ccccc2o1,i,?,18%,8.2µM*,?
C=CCn1cc(C(=O)OC)c(=O)c2cc(S(=O)(=O)N3CCCCCC3)ccc21,i,-10%,0%,-29%,i
CCN1CCCC1CNC(=O)c1cn(C)c2ccc(S(=O)(=O)N3CCCCCC3)cc2c1=O (stereo unspecified),i,-4%,-3%,0%,i
CC1CC(C)CN(C(=O)c2ccc3c(=O)n(Cc4ccc5c(c4)OCO5)c(=S)[nH]c3c2)C1 (stereo unspecified),i,?,10%,22%,15µM*
COc1nc(Nc2ccccc2)nc(OC)n1,?,.,?,?,8.2µM*
CCc1ccc(-c2cc(C)no2)cc1S(=O)(=O)N1CCN(c2cccc(Cl)c2)CC1,3.7µM*,.,.,.,?
CCCC(=O)N1CCN(c2ccc(NC(=O)c3ccc(OCC)c([N+](=O)[O-])c3)cc2)CC1,i,-2%,-6%,-69%,12µM*
O=C(CN(C(=O)c1csnn1)c1ccccc1Cl)NC1CCCCC1,i,15%,1%,-6%,i
CC(C)(C)n1ncc2c(=O)n(CC(=O)NCc3ccc(F)cc3)cnc21,9.2µM*,?,?,?,9.2µM*
O=C(O)c1ccc(CS(=O)c2cccc(C(F)(F)F)c2)o1 (stereo unspecified),i,10µM*,-21%,1%,?
Cc1cccc(NC(=O)CN(C)CC(=O)NC(c2ccccc2)c2ccccc2)c1C,i,13%,0%,-3%,3.3µM*
CC1=C(C(=O)Nc2ccccc2)C(c2coc3ccccc3c2=O)C2=C(CCCC2=O)N1 (stereo unspecified),i,3%,5%,1%,i
Cc1ccsc1/C=N/NC(=O)c1cc(-c2ccncc2)nc2ccccc12,1.2µM*,?,0.73µM*,1.5µM*,?
O=C1CC(c2nnc(Cc3ccc(F)cc3)o2)CN1c1ccccc1 (stereo unspecified),i,.,.,.,i
O=C(Nc1ccon1)C(Sc1ccccc1)c1ccccc1 (stereo unspecified),i,-3%,-1%,3%,i
Cc1ccc(C(=O)N2CCN(c3ccccn3)CC2)cc1[N+](=O)[O-],i,0%,1%,-4%,i
CCCCc1c(-c2ccccc2OC)ncn1Cc1ccc(Cl)cc1,?,.,.,.,21µM*
